Assay results as given in PubChem BioAssay (NCATS).
Results filed as inconclusive are left out. A call without a number means that no potency is given here. Active and inactive are the calls of the source. Unless noted, the call rests on the fitted dose curve; in most records, active means well fitted curve in the direction sought with a large enough effect; inconclusive means small, poorly fitted or top-dose-only effect, or another doubt; inactive means no such curve, though single readings can be large; an effect the other way counts as inactive or inconclusive.

Tests used:
[1] = Cell Viability - SH-SY5Y (AID 544); details: SH-SY5Y neuroblastoma cell viability; viability change, negative = cytotoxic: at 92.2 µM (top of the series);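 further: cells exposed to compound for 40 hours; nearly all actives have a fitted effect of over 55% in size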
Procedure, shortened: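 Cytotoxicity measured via ATP-dependent luciferase luminescence (CellTiter-Glo) following 40 h, 37 °C exposure of 1500 SH-SY5Y cells per well. Concentration-response data were fitted with the standard Hill equation to give AC50.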

[2] = Cellular Toxicity (caspase-3) Jurkat (AID 655); details: Jurkat caspase-3 activation, luminescence; caspase-3 activation: at 92.2 µM (top of the series), DMSO = 0%, tamoxifen = 100%;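 further: cells exposed to compound for 16 h at 37 °C before reading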
Procedure, shortened: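 Caspase 3/7 activation is scored as increased luminescence in Jurkat cells cultured with compound for 16 hours in complete medium. AC50 values come from Hill fits of qHTS concentration-response data normalized to DMSO and 100 uM tamoxifen controls.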

[3] = MultiTox-Fluor Cytotoxicity Assay - LYMP1-003 - Live Cells (AID 962);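 further: cells exposed to compound for 16 hours at 37 °C; cytotoxic hits lower the live-cell protease signal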
Procedure, shortened: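 Live-cell protease activity (GF-AFC substrate, 405/510 nm, 60 min at room temperature) after 16 h, 37 C compound exposure of human lymphoblastoid LYMP1-003 cells; concentration-response fitted to the Hill equation for AC50.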

[4] = Cell Viability - LYMP1-003 - Assay at 24 hr (AID 963)
Procedure, shortened: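 Concentration-response qHTS: ATP loss measured by CellTiter-Glo luminescence after 24 h compound exposure at 37 C. Cells were LYMP1-003 human lymphoblastoid, 2500 per well. AC50 derived via standard Hill equation modeling.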

[5] = Cell Viability - LYMP1-003 - Assay at 40 hr (AID 964); further: nearly all actives have a fitted effect of over 60% in size
Procedure, shortened: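 Viability is taken as cellular ATP, read by CellTiter-Glo luminescence after 40 h of compound exposure at 37 C. Cells: human lymphoblastoid line LYMP1-003 at 2500/well; AC50 values derived by Hill-equation fitting of concentration-response data.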

[6] = Cell Viability - LYMP2-003 (AID 965);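 further: cells exposed to compounds for 24 h before reading; nearly all actives have a fitted effect of over 50% in size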
Procedure, shortened: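 Acute cytotoxicity is scored as a concentration-dependent drop in intracellular ATP, measured by luciferase luminescence in human lymphoblastoid cells treated for 24 hours at 37 C. AC50 values derive from Hill-equation modelling.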

[7] = Cell Viability - LYMP2-004 (AID 966); further: nearly all actives have a fitted effect of over 65% in size
Procedure, shortened: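 AC50 values come from Hill modelling of concentration-dependent loss of intracellular ATP, measured by CellTiter-Glo luminescence. Human LYMP2-004 lymphoblastoid cells (2500/well) were exposed to compound for 24 h at 37 C.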

[8] = Cell Viability - LYMP2-017 (AID 972); further: nearly all actives have a fitted effect of over 55% in size
Procedure, shortened: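 CellTiter-Glo luminescence (cellular ATP, 30 min RT) measured cytotoxicity after 24 hr compound treatment at 37 C. Cells were a human lymphoblastoid line, LYMP2-017, plated at 2500/well and incubated 5 hr first; concentration-response fitted with Hill equation for AC50.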

[9] = Cell Viability - LYMP2-019 (AID 973); further: nearly all actives have a fitted effect of over 55% in size
Procedure, shortened: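 AC50 values come from Hill-equation fits of luminescent intracellular ATP (CellTiter-Glo, 30 min, room temperature) following 24 h compound exposure at 37 C. Cells: LYMP2-019 lymphoblastoid line, 2500 per well, in complete culture medium.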

[10] = Cell Viability - LYMP2-025 (AID 976)
Procedure, shortened: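 Cytotoxicity read as loss of intracellular ATP (luciferase luminescence) after 24 h compound treatment at 37 C. Uses LYMP2-025 lymphoblastoid cells in 1536-well format; Hill-equation modelling gives AC50; tetraoctylammonium bromide as positive control.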

[11] = Cell Viability - LYMP2-007 (AID 979);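 further: cells exposed to compound for 24 h before reading; nearly all actives have a fitted effect of over 60% in size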
Procedure, shortened: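 AC50 values come from Hill-equation fits of luminescent intracellular ATP (CellTiter-Glo, 30 min, room temperature) following 24 h compound exposure at 37 C. Cells: LYMP2-007 lymphoblastoid line, 2500 per well, in complete culture medium.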

[12] = Cell Viability - LYMP2-008 (AID 980); further: nearly all actives have a fitted effect of over 60% in size
Procedure, shortened: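 Cytotoxicity determined from ATP-dependent luciferase luminescence (CellTiter-Glo) following 24 h compound exposure of human lymphoblastoid LYMP2-008 cells at 37 C. Concentration-response data fitted to the Hill equation to give AC50.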

[13] = Cell Viability - LYMP2-012 (AID 982);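 further: cellular ATP by luciferase luminescence where a drop means cytotoxicity; cells exposed to compound for one day before reading; nearly all actives have a fitted effect of over 55% in size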
[14] = Cell Viability - LYMP2-014 (AID 983); further: nearly all actives have a fitted effect of over 50% in size
Procedure, shortened: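 Intracellular ATP loss, read by luciferase luminescence, measures acute cytotoxicity after 24 h compound exposure of lymphoblastoid LYMP2-014 cells (2500/well, 37 C). Concentration-response data fitted to the Hill equation for AC50.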

[15] = Cell Viability - LYMP2-018 (AID 985); further: nearly all actives have a fitted effect of over 50% in size
Procedure, shortened: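 Viability read as CellTiter-Glo luminescence (cellular ATP) after 24 hr compound exposure at 37 C of 2500 LYMP2-018 lymphoblastoid cells/well, pre-plated 5 hr. Hill-equation modelling gave AC50.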

[16] = Cell Viability - LYMP1-002 - Assay at 40 hr (AID 994); further: nearly all actives have a fitted effect of over 60% in size
Procedure, shortened: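 Cytotoxicity was read as loss of cellular ATP (CellTiter-Glo luminescence) after 40 hr compound exposure at 37 C of 2500 LYMP1-002 lymphoblastoid cells per well. Concentration-response data were fitted with the standard Hill equation to give AC50.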

[17] = qHTS assay for small molecule agonists of retinoid X receptor alpha signaling (AID 588544; calls by dose curve); details: HEK293T RXRa-UAS-bla, beta-lactamase reporter, 18 h; 530 nm emission
[18] = target: Retinoic acid receptor RXR-alpha (Homo sapiens) (UniProt P19793); assay: as above
[19] = qHTS assay for small molecule antagonists of retinoid X receptor alpha signaling (AID 588546); details: HEK293T RXRa-UAS-bla, beta-lactamase ratio, antagonist mode; measured here: W530 green channel, cytotoxicity proxy;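 further: cells stimulated with 9-cis-retinoic acid as agonist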
Procedure, shortened: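 Beta-lactamase reporter inhibition, read as CCF4 fluorescence ratio (ex 405, em 460/530 nm) after 2 h at RT. HEK293T UAS-bla cells, 2500/well, were stimulated with 9-cis-RA at 500 or 100 nM final alongside test compound for 18 h at 37 C.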

[20] = qHTS assay for small molecule antagonists of the retinoid-related orphan receptor gamma (ROR-gamma) signaling pathway - cell viability counter screen (AID 720652; active means well fitted curve in the direction sought with a large enough effect in the repeat runs; an effect the other way counts as inactive or inconclusive;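 further: CHO reporter cells with doxycycline-induced ROR-gamma expression; compound exposure lasted 16 hr before ATP read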)
Procedure, shortened: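 Cytotoxicity counter screen: intracellular ATP (CellTiter-Glo luminescence) measured in the doxycycline-induced CHO RORE-luciferase reporter line after 16 hr compound exposure at 37 C, 5% CO2.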

Sequence of Retinoic acid receptor RXR-alpha (Homo sapiens) (P19793 whole entry, looked up): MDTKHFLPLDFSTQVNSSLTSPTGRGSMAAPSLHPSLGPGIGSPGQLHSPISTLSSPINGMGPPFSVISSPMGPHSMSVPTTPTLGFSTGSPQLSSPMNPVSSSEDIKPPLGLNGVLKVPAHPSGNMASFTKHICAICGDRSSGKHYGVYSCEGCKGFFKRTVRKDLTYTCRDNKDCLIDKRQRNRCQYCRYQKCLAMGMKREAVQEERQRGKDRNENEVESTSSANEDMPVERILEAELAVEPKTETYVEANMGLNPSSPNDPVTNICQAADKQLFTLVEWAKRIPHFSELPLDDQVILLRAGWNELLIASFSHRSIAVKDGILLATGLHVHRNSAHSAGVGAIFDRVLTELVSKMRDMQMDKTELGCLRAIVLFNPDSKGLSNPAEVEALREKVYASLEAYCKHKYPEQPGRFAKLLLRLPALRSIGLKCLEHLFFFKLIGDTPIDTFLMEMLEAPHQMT

| Compound | Potency [1] | caspase-3 activation [2] | outcome [3] | outcome [4] | Potency [5] | Potency [6] | Potency [7] | Potency [8] | Potency [9] | Potency [10] | Potency [11] | Potency [12] | Potency [13] | Potency [14] | Potency [15] | Potency [16] | max response [17] [%] | outcome [18] | max response [19] [%] | Potency [20] |
| --- | --- | --- | --- | --- | --- | --- | --- | --- | --- | --- | --- | --- | --- | --- | --- | --- | --- | --- | --- | --- |
| ClCCOCOCCCl | inactive | -0.171% (inactive) | inactive | inactive | inactive | inactive | inactive | inactive | inactive | inactive | inactive | inactive | inactive | inactive | inactive | inactive | -19.5 | inactive | -0.61 | inactive |
| ClCc1ccccc1 | inactive | 0.582% (inactive) | inactive | inactive | inactive | inactive | inactive | inactive | inactive | inactive | inactive | inactive | inactive | inactive | inactive | inactive | -0.901 | inactive | -2.86 | inactive |
| C=CC(=O)OCC(C)C | inactive | 0.654% (inactive) | inactive | inactive | inactive | inactive | inactive | inactive | inactive | inactive | inactive | inactive | inactive | inactive | inactive | inactive | -3.12 | inactive | 4.12 | inactive |
| Clc1cccc(Cl)c1 | inactive | -0.0419% (inactive) | inactive | inactive | inactive | inactive | inactive | inactive | inactive | inactive | inactive | inactive | inactive | inactive | inactive | inactive | 5.35 | inactive | -14.2 |  |
| S=c1[nH]c2ccccc2[nH]1 | inactive | -0.402% (inactive) | inactive | inactive | inactive | inactive | inactive | inactive | inactive | inactive | inactive | inactive | inactive | inactive | inactive | inactive | 8.12 | inactive | -17.8 | inactive |
| CC(C)(Cl)[N+](=O)[O-] | inactive | 0.332% (inactive) | inactive | inactive | inactive | inactive | inactive | inactive | inactive | inactive | inactive | inactive | inactive | inactive | inactive | inactive | -3.38 | inactive | -8.14 | inactive |
| C=C(Cl)CCl | inactive | 1.48% (inactive) | inactive | inactive | inactive | inactive | inactive | inactive | inactive | inactive | inactive | inactive | inactive | inactive | inactive | inactive | -8.31 | inactive | 4.21 | inactive |
